Data reported in PubChem BioAssay (Tox21).
Active and inactive are the calls of the source. A call without a number means that no potency is given here. Unless noted, the call rests on the fitted dose curve; in most records, active means well fitted curve in the direction sought with a large enough effect in the repeat runs; inconclusive means weak or mixed curves; inactive means no such curve, though single readings can be large; an effect the other way counts as inactive or inconclusive.

Columns and labels:
[1] = qHTS assay to identify small molecule antagonists of the glucocorticoid receptor (GR) signaling pathway - cell viability counter screen (AID 720693); further: nearly all actives have a fitted effect of over 55% in size; further: potency means the concentration at half of the fitted maximal effect
[2] = qHTS assay for identifying genotoxic compounds that show differential cytotoxicity against isogenic chicken DT40 cell lines with known DNA damage response pathways - wild type cell line (AID 743012); further: nearly all actives have a fitted effect of over 60% in size; further: potency means the concentration at half of the fitted maximal effect
In short: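 Viability of DNA repair-proficient chicken DT40 cells was assessed by CellTiter-Glo luminescence following 40 h compound exposure at 37 C/5% CO2.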

[3] = qHTS assay for identifying genotoxic compounds that show differential cytotoxicity against isogenic chicken DT40 cell lines with known DNA damage response pathways - Rev3 mutant cell line (AID 743014); further: nearly all actives have a fitted effect of over 55% in size; further: potency means the concentration at half of the fitted maximal effect
[4] = qHTS assay for identifying genotoxic compounds that show differential cytotoxicity against isogenic chicken DT40 cell lines with known DNA damage response pathways - Rad54/Ku70 mutant cell line (AID 743015); further: nearly all actives have a fitted effect of over 60% in size; further: potency means the concentration at half of the fitted maximal effect
[5] = qHTS assay to identify small molecule antagonists of the androgen receptor (AR) signaling pathway - cell viability counter screen (AID 743033; further: nearly all actives have a fitted effect of over 45% in size; further: potency means the concentration at half of the fitted maximal effect)
[6] = qHTS assay to identify small molecule antagonists of the androgen receptor (AR) signaling pathway using the MDA cell line - cell viability counter screen (AID 743041; further: nearly all actives have a fitted effect of over 45% in size; further: potency means the concentration at half of the fitted maximal effect)
In short: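 qHTS viability read-out; MDA-kb2 AR-luc; R1881-stimulated; 16 h exposure at 37C, 0% CO2; CellTiter-Fluor, 30 min; fluorescence intensity.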

[7] = qHTS assay to identify small molecule antagonists of the estrogen receptor alpha (ER-alpha) signaling pathway - cell viability counter screen (AID 743074; calls by dose curve; further: nearly all actives have a fitted effect of over 45% in size; further: potency means the concentration at half of the fitted maximal effect)
[8] = qHTS assay to identify small molecule antagonists of the estrogen receptor alpha (ER-alpha) signaling pathway using the BG1 cell line - cell viability counter screen (AID 743081);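 further: compound given together with 17beta-estradiol as the ER stimulus; series mostly up to about 70 µM; nearly all actives have a fitted effect of over 45% in size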
Aromatase (Homo sapiens) = Aromatase (Homo sapiens) (UniProt P11511); assay: qHTS assay to identify aromatase inhibitors (AID 743083); further: nearly all actives have a fitted effect of over 55% in size; further: potency means the concentration at half of the fitted maximal effect
Aromatase (Homo sapiens), sequence (P11511 whole entry, looked up): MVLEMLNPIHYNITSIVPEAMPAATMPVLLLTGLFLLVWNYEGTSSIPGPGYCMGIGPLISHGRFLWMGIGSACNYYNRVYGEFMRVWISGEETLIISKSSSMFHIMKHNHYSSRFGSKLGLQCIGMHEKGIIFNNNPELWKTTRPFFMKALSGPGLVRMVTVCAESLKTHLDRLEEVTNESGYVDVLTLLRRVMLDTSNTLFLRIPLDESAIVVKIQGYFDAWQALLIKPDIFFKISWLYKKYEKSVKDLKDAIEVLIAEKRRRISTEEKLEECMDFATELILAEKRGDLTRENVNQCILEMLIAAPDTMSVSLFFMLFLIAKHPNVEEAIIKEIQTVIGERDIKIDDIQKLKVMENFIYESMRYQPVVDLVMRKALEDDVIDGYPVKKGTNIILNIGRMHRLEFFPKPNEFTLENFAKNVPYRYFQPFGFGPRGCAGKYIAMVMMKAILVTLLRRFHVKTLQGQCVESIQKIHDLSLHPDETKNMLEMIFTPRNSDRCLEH

[9] = molecular target: Androgen receptor (Homo sapiens) (UniProt P10275); assay: qHTS assay to identify small molecule antagonists of the androgen receptor (AR) signaling pathway (AID 743035; active means well fitted inhibition curve with a large enough effect in the signal ratio in the repeat runs, not every such curve was filed as active; inconclusive means weak or mixed curves, or effect the other way; inactive means no such curve, though single readings can be large or run the other way; the % refers to the signal ratio; further: potency means the concentration at half of the fitted maximal effect)
Androgen receptor (Homo sapiens), sequence (P10275 whole entry, looked up): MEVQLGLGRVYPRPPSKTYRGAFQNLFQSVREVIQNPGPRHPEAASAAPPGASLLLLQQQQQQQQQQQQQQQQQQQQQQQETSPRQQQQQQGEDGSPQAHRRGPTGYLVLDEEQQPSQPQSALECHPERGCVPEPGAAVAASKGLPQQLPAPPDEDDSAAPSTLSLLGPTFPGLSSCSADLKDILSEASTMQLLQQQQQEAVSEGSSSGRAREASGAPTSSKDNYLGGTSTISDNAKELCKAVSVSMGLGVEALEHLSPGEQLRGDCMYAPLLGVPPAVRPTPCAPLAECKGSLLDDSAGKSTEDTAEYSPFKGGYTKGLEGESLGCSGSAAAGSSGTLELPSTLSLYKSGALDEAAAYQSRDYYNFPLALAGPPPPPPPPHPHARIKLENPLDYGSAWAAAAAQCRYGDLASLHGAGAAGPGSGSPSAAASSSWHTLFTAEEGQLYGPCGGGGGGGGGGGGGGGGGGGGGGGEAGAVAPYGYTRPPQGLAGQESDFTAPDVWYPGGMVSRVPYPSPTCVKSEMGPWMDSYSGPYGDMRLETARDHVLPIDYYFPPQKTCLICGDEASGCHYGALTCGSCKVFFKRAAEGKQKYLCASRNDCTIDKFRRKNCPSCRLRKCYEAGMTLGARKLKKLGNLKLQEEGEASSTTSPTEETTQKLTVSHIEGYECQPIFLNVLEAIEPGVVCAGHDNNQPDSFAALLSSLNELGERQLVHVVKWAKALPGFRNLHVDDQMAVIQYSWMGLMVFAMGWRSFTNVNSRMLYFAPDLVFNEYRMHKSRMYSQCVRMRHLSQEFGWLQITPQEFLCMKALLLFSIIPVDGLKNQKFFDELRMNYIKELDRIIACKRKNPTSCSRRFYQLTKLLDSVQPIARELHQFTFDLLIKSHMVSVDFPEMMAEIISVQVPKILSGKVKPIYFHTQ
In short: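 Reporter HEK293 cells were exposed to compounds and R1881 overnight (16 h, 37C); beta-lactamase activity was then quantified by FRET fluorescence.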

[10] = molecular target: Androgen receptor (Homo sapiens) (UniProt P10275); assay: qHTS assay to identify small molecule agonists of the androgen receptor (AR) signaling pathway (AID 743036; active means well fitted activation curve with a large enough effect in the signal ratio in the repeat runs, with a control signal flat, not every such curve was filed as active; inconclusive means weak or mixed curves, or effect the other way; inactive means no such curve, though single readings can be large or run the other way; the % refers to the signal ratio)
In short: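 Fluorescence from a beta-lactamase FRET substrate served as read-out in AR-UAS-bla GripTite HEK293 cells. Cells were treated with DMSO-dissolved compounds for 16 h at 37C, then with LiveBLAzer B/G substrate for 2 h at room temperature.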

[11] = molecular target: Androgen receptor (Homo sapiens) (UniProt P10275); assay: qHTS assay to identify small molecule agonists of the androgen receptor (AR) signaling pathway using the MDA cell line (AID 743040; further: nearly all actives have a fitted effect of over 20% in size)
In short: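 Agonist activity is measured as luciferase luminescence in human MDA-kb2 cells whose MMTV reporter responds to both AR and GR. Compounds in DMSO incubate 16 h at 37C, 0% CO2, and ONE-Glo is read after 30 min.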

[12] = molecular target: Androgen receptor (Homo sapiens) (UniProt P10275); assay: qHTS assay to identify small molecule antagonists of the androgen receptor (AR) signaling pathway using the MDA cell line (AID 743042; further: nearly all actives have a fitted effect of over 55% in size; further: potency means the concentration at half of the fitted maximal effect)
In short: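 MDA-kb2 cells (human breast carcinoma, stably carrying an MMTV-luciferase reporter responsive to AR and GR) were plated at 3,000 cells/well and preincubated 5 hr at 37C, then given compound plus R1881 agonist for 16 h. ONE-Glo luminescence was read.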

[13] = system: thyroid hormone receptor (rat, GH3 cells); assay: qHTS assay to identify small molecule agonists of the thyroid receptor (TR) signaling pathway (AID 743066; calls by dose curve)
[14] = molecular target: Estrogen receptor (Homo sapiens) (UniProt P03372); assay: qHTS assay to identify small molecule antagonists of the estrogen receptor alpha (ER-alpha) signaling pathway (AID 743069; active means well fitted curve in the direction sought with a large enough effect in the signal ratio in the repeat runs, not every such curve was filed as active; inconclusive means weak or mixed curves, or effect the other way; inactive means no such curve, though single readings can be large or run the other way; the % refers to the signal ratio; further: potency means the concentration at half of the fitted maximal effect)
Estrogen receptor (Homo sapiens), sequence (P03372 whole entry, looked up): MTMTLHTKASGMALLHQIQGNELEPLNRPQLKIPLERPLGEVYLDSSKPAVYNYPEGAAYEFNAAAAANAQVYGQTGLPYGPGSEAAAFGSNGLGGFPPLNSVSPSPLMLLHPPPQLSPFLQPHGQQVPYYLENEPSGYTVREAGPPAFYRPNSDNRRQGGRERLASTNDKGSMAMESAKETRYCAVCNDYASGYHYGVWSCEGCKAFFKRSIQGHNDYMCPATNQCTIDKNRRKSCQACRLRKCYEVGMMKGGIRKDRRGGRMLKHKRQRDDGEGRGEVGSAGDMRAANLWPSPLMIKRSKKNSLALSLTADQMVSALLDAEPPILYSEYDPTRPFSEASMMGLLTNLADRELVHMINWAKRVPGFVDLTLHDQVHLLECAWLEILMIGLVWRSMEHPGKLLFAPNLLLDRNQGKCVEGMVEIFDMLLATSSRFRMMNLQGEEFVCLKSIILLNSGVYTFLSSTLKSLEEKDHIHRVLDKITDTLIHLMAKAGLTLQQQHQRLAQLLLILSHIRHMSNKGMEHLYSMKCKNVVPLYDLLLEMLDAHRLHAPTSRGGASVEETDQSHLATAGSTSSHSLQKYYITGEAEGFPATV
In short: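 Screening used a UAS-driven beta-lactamase reporter integrated into HEK293 cells expressing ER-alpha, stimulated with 17beta-estradiol alongside test compounds over 18 hr at 37C; signal came from LiveBLAzer B/G FRET fluorescence.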

[15] = molecular target: Estrogen receptor (Homo sapiens) (UniProt P03372); assay: qHTS assay to identify small molecule agonists of the estrogen receptor alpha (ER-alpha) signaling pathway (AID 743075; calls by dose curve; further: potency means the concentration at half of the fitted maximal effect)
[16] = molecular target: Estrogen receptor (Homo sapiens) (UniProt P03372); assay: qHTS assay to identify small molecule agonists of the estrogen receptor alpha (ER-alpha) signaling pathway using the BG1 cell line (AID 743079); further: nearly all actives have a fitted effect of over 20% in size
[17] = qHTS assay to identify small molecule antagonists of the estrogen receptor alpha (ER-alpha) signaling pathway using the BG1 cell line (AID 743080; calls by dose curve;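 further: BG1 cells stimulated with 17beta-estradiol alongside compound; series mostly up to about 70 µM; nearly all actives have a fitted effect of over 25% in size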)
In short: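 Seeding, 24 h rest, compound transfer from DMSO, 17beta-estradiol addition, 21.5 h incubation, CellTiter-Fluor (30 min, 37 C), then ONE-Glo (30 min, room temperature): this sequence was run on BG1-Luc-4E2 reporter cells.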

[18] = qHTS assay to identify small molecule antagonists of the thyroid receptor (TR) signaling pathway - cell viability counter screen (AID 743064); further: nearly all actives have a fitted effect of over 50% in size; further: potency means the concentration at half of the fitted maximal effect
In short: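 Fluorescence from CellTiter-Fluor, added after 23.5 h exposure at 37 °C, reported viability of GH3.TRE-Luc cells co-treated with compound and 1 nM T3. Measured in the same wells as the luciferase TR readout.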

[19] = qHTS assay to identify small molecule antagonists of the thyroid receptor (TR) signaling pathway (AID 743065); further: nearly all actives have a fitted effect of over 55% in size; further: potency means the concentration at half of the fitted maximal effect
In short: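 GH3.TRE-Luc rat pituitary cells carrying two TR response elements driving luciferase were plated for 4 h, given compound plus 1 nM T3 (final), and incubated 23.5 h at 37 C. ONE-Glo luminescence measured reporter inhibition; CellTiter-Fluor fluorescence tracked cytotoxicity.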

Row | Compound | Potency [1] | Potency [2] | Potency [3] | Potency [4] | Potency [5] | Potency [6] | Potency [7] | Potency [8] | Potency (Aromatase (Homo sapiens)) | Potency [9] | outcome [10] | Potency [11] | Potency [12] | Potency [13] | Potency [14] | Potency [15] | Potency [16] | Potency [17] | Potency [18] | Potency [19]
1 | C=CC(=O)OC(C)(C)C | inactive | inactive | inactive | inactive | inactive | inactive | inactive | inactive | inactive |  |  |  |  |  |  |  |  |  |  | 
2 | CCCCC(CC)COP(=O)(Oc1ccccc1)Oc1ccccc1 (stereo not drawn) | inactive | inactive | 48.6 µM (active) |  | inactive | inactive | inactive | inactive | inactive | inactive | inactive | inactive | inactive | inactive | inactive | inactive | inactive | inactive |  | 
3 | C[C@H]1CNCCc2ccc(Cl)cc21 | inactive | 26.6 µM (active) | 13.3 µM (active) |  | inactive | inactive | inactive | inactive | inactive |  |  |  |  | inactive | inactive | inactive | inactive |  | inactive | inactive
4 | COc1cc(CC(C)N)cc2c1OCO2 (stereo not drawn) | inactive | inactive | inactive | inactive | inactive | inactive |  |  | inactive |  |  |  |  | inactive |  | inactive | inactive | inactive |  | 
5 | CN1C[C@H](CNC(=O)OCc2ccccc2)C[C@@H]2c3cccc4c3c(cn4C)C[C@H]21 | inactive | 5.96 µM (active) | 8.41 µM (active) | 8.41 µM (active) |  |  | inactive |  |  |  |  |  |  |  |  | inactive |  | inactive |  | 10.6 µM (active)
6 | CC1(C)[C@H](C=C(Cl)Cl)[C@@H]1C(=O)O[C@@H](C#N)c1cccc(Oc2ccccc2)c1 | inactive | inactive | inactive |  | inactive | inactive | inactive | inactive | inactive |  |  |  |  | inactive | inactive | inactive |  | inactive |  | inactive
7 | COC1=CC(=O)O[C@@H](CCc2ccccc2)C1 | inactive | inactive | inactive |  | inactive | inactive | inactive | inactive | inactive |  |  | inactive | inactive | inactive |  |  |  |  | inactive | inactive
8 | O=C(OC1CCCCC1)c1ccccc1C(=O)OC1CCCCC1 | inactive | 28.8 µM (active) | 22.9 µM (active) | 25.7 µM (active) |  | inactive | inactive | inactive |  |  |  |  |  | inactive |  | inactive | inactive |  |  | 72.3 µM (active)
9 | C[C@@H]1CC[C@H]2[C@@H](C)C(=O)O[C@@H]3O[C@@]4(C)CC[C@@H]1[C@]32OO4 | inactive | 0.422 µM (active) | 0.473 µM (active) | 0.237 µM (active) |  |  | inactive | inactive |  | 1.69 µM (active) | inactive | inactive | 1.33 µM (active) | inactive |  |  |  |  |  | 2.37 µM (active)
10 | NS(=O)(=O)C(F)(F)C(F)(F)C(F)(F)C(F)(F)C(F)(F)C(F)(F)C(F)(F)C(F)(F)F | 54.9 µM (active) | 54.5 µM (active) | 34.4 µM (active) |  | inactive |  |  |  | inactive |  |  | inactive | 68.6 µM (active) | inactive |  | 43.6 µM [inconclusive] (active) | inactive |  | 61.1 µM (active) | 61.1 µM (active)
11 | CCOC(=O)[C@]1(c2ccccc2)Oc2ccccc2[C@@H]1N | inactive | 48.6 µM (active) | 4.86 µM (active) | 24.3 µM (active) |  |  |  |  | 27.3 µM (active) |  |  |  |  |  |  |  |  |  | 68.6 µM (active) | 68.6 µM (active)
12 | NC(=O)CI | inactive | inactive | inactive |  | inactive | inactive | inactive | inactive | inactive |  |  |  |  | inactive | inactive | inactive | inactive | inactive |  | inactive
13 | COC(C)(C)CCC[C@H](C)C/C=C/C(C)=C/C(=O)OC(C)C | inactive | 21.7 µM (active) | 24.3 µM (active) | 19.3 µM (active) |  |  | inactive | inactive | inactive |  | inactive | inactive |  | inactive |  |  |  |  |  | 
14 | COc1ccc(-c2ccccc2)cc1NNC(=O)OC(C)C | inactive | 63.7 µM (active) | 71.5 µM (active) | 28.4 µM (active) |  | inactive |  | inactive | inactive | 51 µM (active) |  | inactive | 71.5 µM (active) | inactive |  | inactive |  |  |  | 
15 | COP(=O)(OC)O/C(=C/Cl)c1cc(Cl)c(Cl)cc1Cl | inactive | 64.6 µM (active) | 28.8 µM (active) | 64.6 µM (active) |  | inactive |  | inactive | 40.7 µM (active) | 18.4 µM (active) | inactive | inactive | 72.4 µM (active) | inactive | 16.4 µM [inconclusive] (active) |  |  |  |  | 28.8 µM (active)
16 | CS/C(C)=N/OC(=O)N(C)SN(C)C(=O)O/N=C(\C)SC | inactive | 6.86 µM (active) | 17.2 µM (active) | 15.4 µM (active) |  | inactive | inactive | inactive | inactive | inactive | inactive | inactive | inactive | inactive | inactive | inactive | inactive | inactive | 27.3 µM (active) | 27.3 µM (active)
17 | CCOP(=S)(OCC)SCn1nnc2ccccc2c1=O | inactive | 7.7 µM (active) | 7.7 µM (active) | 9.69 µM (active) | 24.5 µM (active) | 61.1 µM (active) | 49 µM (active) |  | 34.4 µM (active) |  |  |  |  | inactive |  | 19.5 µM [inconclusive] (active) |  |  |  | 
18 | CCOC(=O)COc1cc(-c2nn(C)c(OC(F)F)c2Cl)c(F)cc1Cl | inactive |  | inactive | 43.3 µM (active) | inactive | inactive | inactive |  | inactive |  |  | inactive | inactive | inactive |  |  |  |  | inactive | inactive
